From PubChem
Compounds with a hit are over-represented: about 17% of the library has one in this group of screens.
DT40 TDP1 no CPT: qHTS for Inhibitors of human tyrosyl-DNA phosphodiesterase 1 (TDP1): qHTS in cells in absence of CPT; 420,000 compounds, 15% hits; DT40 Tdp1-/- hTDP1 cells, no CPT, ATP luminescence, 48 h; AID 686978, 2013; Potency, µM (titrated, usually from 46.2 µM), without a hit: at the highest dose activity change, negative = growth inhibition, actives largely listed as inhibitors; also: % is scaled to controls: 0 for no effect and ±100 for the full control effect; nearly all actives have a fitted effect of over 55% in size
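Camptothecin absent (DMSO only). Human TDP1-complemented DT40 knockout cells, 400 cells/well, 37 °C for minimum 48 hr; ATP measured via CellTiter-Glo, 30 min dark incubation, luminescence.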
TGFb SMAD3 inh: inhibitors of TGF-b signaling. 410,000 compounds, 1.2% hits. HepG2 CAGA-GFP TGF-b/SMAD3 reporter, GFP fluorescence, 18 h; TGF-beta stimulated, 500 pg/mL final. Potency, µM (series often up to 46.1 µM), for the others: top-dose activity, negative = inhibition, hits mostly inhibitors; also: % is scaled to controls: 0 for no effect and ±100 for the full control effect; nearly all actives have a fitted effect of over 65% in size
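Per well, imaged GFP fluorescence of HEPG2 CAGA-GFP cells gives the signal; cells get compound, then TGF-beta (500 pg/mL final), 18 h at 37 degrees C; %Activity versus -TGF-beta and +DMSO controls.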
HT1080-NT tox: kills 2HG-producing HT-1080-NT fibrosarcoma cells; 360,000 compounds, 1.6% hits; AID 686970; HT-1080-NT fibrosarcoma viability, CellTiter-Glo ATP luminescence, 48 h; Potency, µM (doses to about 46.1 µM), inactives show at the top dose activity, negative = less viability, hits mostly cytotoxic;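 also: NT is the 2HG producing partner of a matched IDH1 knockdown line; 0% = DMSO-treated cells and -100% = media-only wells without cells; nearly all actives have a fitted effect of over 55% in size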
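Toxicity toward the 2HG-producing NT line was scored as %Activity, normalised to DMSO and no-cell wells, from CellTiter-Glo luminescence after 48 hours' treatment.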
TDP1 cell CPT: DT40-hTDP1 cell growth loss with CPT | Potency, µM (top dose mostly 46.2 µM), without a hit: top-dose activity change, negative = growth inhibition, most hits filed as inhibitors | AID 686979 | chicken DT40 Tdp1-/-;hTDP1 cells + 20 nM CPT, ATP luminescence, 48 h | 420,000 compounds, 12% hits; also: % is scaled to controls: 0 for no effect and ±100 for the full control effect; nearly all actives have a fitted effect of over 55% in size
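Cell growth measured by CellTiter-Glo luminescence after a minimum 48 h, 37 C compound exposure with 20 nM CPT in Tdp1-knockout DT40 cells stably expressing hTDP1, seeded 400/well; qHTS titration format.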
HepG2 tox: counter-screen for TGF-b inhibitors: cytotoxicity in HepG2 cells. HepG2 CAGA-GFP viability, ATP luminescence, 18 h. Potency, µM (highest dose often 46.1 µM), inactives show at the top dose activity change, negative = cytotoxicity, usual class: cytotoxic. 410,000 compounds, 0.76% hits. AID 588856
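HepG2 CAGA-GFP cells (1000/well, DMEM with 1% FBS) received compound, then TGF-beta at 500 pg/mL final, and were incubated 18 hours at 37 degrees C. Viability was read by CellTiter-Glo luminescence. Media-only wells were set as complete cell-killing and DMSO as no toxicity.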
HT1080 IDH1KD tx: HT-1080 IDH1 knockdown cell toxicity (counter line). AID 686971. 360,000 compounds, 2% hits. HT-1080 IDH1 knockdown viability, ATP luminescence, 48 h. Potency, µM (highest dose often 46.1 µM), for the others: top-dose activity, negative = toxicity, usual class: cytotoxic;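 also: 0% = DMSO wells and -100% = cell-free medium wells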
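After a 2 h attachment period, IDH1KD HT-1080 cells took pin-transferred compound for 48 h at 37 °C; ATP-based luminescence after 10 min room-temperature reagent incubation reported viability.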
* hit, by the source's call; u = inconclusive; x = no result given; [ ] = another dose, or the depositor's remark. Calls follow the shape of the dose curve; as a rule, active = well fitted curve in the direction sought with a large enough effect; inconclusive = small, poorly fitted or top-dose-only effect, or another doubt; inactive = no such curve, though single readings can be large; an effect the other way counts as inactive or inconclusive. Potency is read from the fitted curve at half-maximal effect.

SMILES	DT40 TDP1 no CPT	TGFb SMAD3 inh	HT1080-NT tox	TDP1 cell CPT	HepG2 tox	HT1080 IDH1KD tx
CCOc1ccc(NC(=O)Cn2c(=O)n(Cc3ccccc3)c(=O)c3sc4ccccc4c32)cc1	9.2µM*	10.6%	x	6.51µM*	4.2%	x
O=C(NCC1OCCc2ccccc21)c1ccc(NC(=O)c2ccc(Cl)cc2)cc1 (stereo not drawn)	16.4µM*	u	20.6µM*	23.1µM*	-67.2%	u
O=C1NCCOC(=O)[C@@H](Cc2ccc(F)cc2)C/C=C\C[C@@H]1CC(=O)N(CCO)Cc1ccccc1	20.6µM*	-23.1%	0.0%	18.4µM*	-48.4%	1.1%
COC(=O)Cc1[nH]n(-c2nc3ccccc3s2)c(=O)c1C(C)=Nc1ccc(C)cc1	u	-1.5%	-17.8%	-27.6%	-16.9%	-10.9%
Cc1cccc(C(=O)OCC(=O)N2CCCCCC2)c1C	20.6µM*	9.4%	26.6%	u	-33.7%	28.5%
COc1ccc(CCNC(=O)Nc2cc(F)c(F)cc2Cl)cc1OC	8.2µM*	-24.8%	-13.3%	23.1µM*	-1.3%	-0.6%
CC(C)CNC(=O)COc1ccc(Sc2ccc(OCC(=O)NCC(C)C)cc2)cc1	1.64µM*	-5.5%	-1.5%	u	-11.1%	-18.6%
Cc1ccc(CN2C(=O)c3oc4ccc(C)cc4c(=O)c3C2c2ccc(O)cc2)cc1 (stereo not drawn)	u	20.7%	x	16.4µM*	9.6%	x
C[C@H](CO)N1C[C@H](C)[C@@H](CN(C)C(=O)Nc2ccccc2)Oc2cc(Br)ccc2S1(=O)=O	u	15.0%	-8.9%	-28.3%	-14.5%	-8.9%
COC(=O)CCCCCCCCC(O)CN(C)C (stereo not drawn)	16.4µM*	0.5%	7.3%	u	-11.2%	u
O=C(NCCCN1CCCC1=O)C1CCN(S(=O)(=O)c2c(Cl)cccc2Cl)CC1	-19.2%	10.2%	-1.2%	-6.6%	1.0%	-3.8%
CCNC(=O)NC(=O)COC(=O)c1ccccc1SCC(=O)NC(=O)NCC	14.6µM*	-9.2%	-7.2%	20.6µM*	-81.0%	29.1µM*
CC(=O)N1CCN(c2nc3ccc([N+](=O)[O-])cc3s2)CC1	u	18.8%	-1.3%	u	-7.8%	8.8%
COCCNC(=O)C1(C)CCCN(C(=O)c2cc(F)cc(F)c2)C1 (stereo not drawn)	17.5%	-17.6%	0.0%	3.7%	-10.2%	18.0%
N#Cc1sc2nc3c(c(-c4ccco4)c2c1N)CCCC3	23.1µM*	-17.5%	-11.7%	u	-52.5%	-9.9%
Cc1ccc(NC(=O)CSc2nc3c(c(=O)[nH]2)CN(Cc2ccc(F)cc2)CC3)cc1C	u	u	1.7%	u	8.6%	3.0%
O=C(CCCn1ccc2cc(S(=O)(=O)N3CCCC3)ccc21)NCc1ccc(Cl)cc1	2.31µM*	u	x	4.61µM*	-27.3%	x
COc1ccc(NC(=O)c2sc3nc4c(c(-c5ccc(OC)cc5)c3c2N)C(=O)CC(C)(C)C4)cc1	13µM*	0.3%	x	23.1µM*	-5.7%	x
C[N+]1(CC(=O)OC2CCCCCCCCCCC2)CCCC1	2.59µM*	-6.0%	u	4.11µM*	-3.2%	u
CC(=O)Oc1ccc(C(=O)NC(C)CCc2ccccc2)cc1 (stereo not drawn)	-10.1%	0.7%	0.8%	-8.3%	-34.7%	2.3%
Cc1cccc(/C=C/c2onc(C)c2S(=O)(=O)N2CCC(C(=O)N3CCCCC3)CC2)c1	18.4µM*	u	-1.5%	29.1µM*	-1.8%	-8.1%
Cc1noc(C)c1C(=O)Nc1ccc(F)cc1F	-5.4%	-23.2%	19.5%	-1.5%	-17.1%	4.9%[9.24 µM]
CCOc1ccccc1C(=O)N1CCN(c2cccc(Cl)c2)CC1	0.164µM*	u	0.251µM*	0.0366µM*	-20.9%	0.112µM*
Clc1ccc(Oc2nc3c(Cl)cccc3s2)cc1Cl	u	4.4%	-0.9%	-6.1%	1.0%	5.2%
O=C(C1=C[C@H](c2csc3ccccc23)C[C@H](OCc2ccc(CO)cc2)O1)N1CCOCC1	u	-5.9%	1.7%	u	-12.9%	7.6%
SMILES	DT40 TDP1 no CPT	TGFb SMAD3 inh	HT1080-NT tox	TDP1 cell CPT	HepG2 tox	HT1080 IDH1KD tx
COc1ccc(CNC(=O)CCc2c(C)c3ccc(OC)c(C)c3oc2=O)cc1OC	-22.9%	-2.2%	x	-27.4%	-1.7%	x
CCCn1c(SCC(=O)Nc2cc(Cl)ccc2OC)nc(O)cc1=O	-3.7%	7.3%	-0.5%	-16.9%	-0.3%	-0.1%
O=C(Cc1ccccc1)NCCc1c[nH]c2ccccc12	-0.1%	20.7%	11.7%	-22.2%	-2.2%	17.6%
COc1ccc(C2c3[nH]c4ccccc4c3CCN2C(=O)c2cn3ccccc3n2)c(F)c1 (stereo not drawn)	u	u	-16.8%	-2.2%	-9.8%	u
COc1ccc(-c2cc(C(=O)NCCc3ccc(OC)c(OC)c3)c3c(-c4ccc(F)cc4)[nH]nc3n2)cc1	-4.1%	20.4%	x	-9.9%	0.7%	x
O=C(N/N=C/C=C\c1ccccc1[N+](=O)[O-])c1cc(-c2ccccc2)nc2ccccc12	14.6µM*	-25.9%	-15.9%	23.1µM*	-22.8%	u
O=C(CSc1nnc2c(n1)[nH]c1ccccc12)Nc1cccc(S(=O)(=O)N2CCOCC2)c1	u	-9.6%	-3.5%	14.6µM*	-10.8%	-5.9%
CCc1ccccc1N(C)C(=O)CCc1nc(-c2ccc(C)cc2)no1	u	-17.8%	-1.3%	u	6.6%	-0.7%
COc1cc(OC)c2nc(-c3cc4c(c(OC)c3)OCCN(Cc3cn(C)nc3C)C4)cc(C)c2c1	u	x	x	-6.5%[9.04 µM]	x	x
COC(=O)[C@H]1[C@H]2C[C@@H]3c4[nH]c5cc(OC)ccc5c4CCN3C[C@H]2C[C@@H](OC(=O)c2ccc(N)cc2)[C@@H]1OC	u	u	0.2%	u	-33.7%	0.5%
